GRIN3A LBD mod: NR3A (human) ligand-binding domain modulation. AID 1259313. Tm shift relative to glycine control, % at 25 µM. 340,000 compounds, 2.5% hits. NR3A LBD differential scanning fluorimetry, Tm shift; 0% = protein alone, 100% = glycine-bound protein;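 active = melting temperature shift of at least 10% of the positive control shift, at one fixed dose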
Mdm2 MdmX PPI: disrupts the human Mdm2-MdmX interaction; 330,000 compounds, 3% hits; AID 485346; O15151+Q00987; SaOS-2 split-luciferase Mdm2/MdmX complementation, luminescence; inhibition, % at 8 µM;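 active = inhibition of at least 50% at 8 µM in the primary screen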
CSC inhib: cancer stem cell inhibition. cancer stem cell-like cells viability, luminescence. inhibition, % at 7.5 µM. 300,000 compounds, 1.1% hits; in the data active = inhibition above about 75%; inconclusive = no clear call, values can overlap the other calls; tested in HMLE shEcad cells
Beta apoptosis: blocks beta cell apoptosis; INS-1E cytokine-induced death, ATP luminescence, 48 h; percent of positive-control rescue, neutral wells zero; protection from apoptosis, % (no concentration beside the values); 300,000 compounds, 0.8% hits; AID 435005;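 active = Every replicate reaches about 75%, or at least half do and their mean reaches it too, limit read from the data; inconclusive = At least half of replicates reach the limit but their mean does not; inactive = Under half of replicates reach the limit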;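 note: 0% = cytokine-treated negative control wells and 100% = positive control rescue; higher means more ATP so stronger rescue from cytokine killing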
Gli-Sufu block: blocks Gli-Sufu signaling in a luciferase reporter. Sufu-KO-LIGHT fibroblasts, Gli luciferase reporter luminescence. inhibition, % at 5 µM. 340,000 compounds, 0.74% hits. AID 588413;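 active = inhibition above about 55%, limit read from the data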;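 note: 0% = DMSO-treated cells and 100% = wells with medium but no cells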
MPTP block: inhibitors of mitochondrial permeability transition pore; inhibition, % at 10 µM; 360,000 compounds, 1.4% hits; isolated mouse mitochondria, Ca2+ swelling absorbance, 30 min;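 active = inhibition of 50% or more, scaled per plate between neutral and stimulator controls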;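 note: 0% = DMSO wells given calcium and 100% = 1 mM EGTA wells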
Mdm2-MdmX conf: confirmation of human Mdm2/MdmX interaction inhibitors; shares compounds with Mdm2 MdmX PPI; Mdm2-MdmX binding, luminescent assay; inhibition, % at 8 µM; AID 489028; 10,000 compounds, 55% hits; in the data active = inhibition above about 40%
FLuc counter: inhibits full-length luciferase, flagging false Mdm2/MdmX hits; AID 504607; shares compounds with Mdm2 MdmX PPI; SaOS-2 full-length luciferase counterscreen, luminescence; 6,200 compounds, 77% hits; inhibition, % at 8 µM;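 active = mean inhibition at 8 µM reaching about 37%, which flags the compound as non-specific, limit read from the data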;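 note: p53-null SaOS-2 cells with luciferase driven by a doxycycline-inducible promoter; compound on cells about two nights before reading with doxycycline added after day one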
The depositor's hits bear a star. This is a sample that favours compounds with a hit; in the whole collection about 6.6% have one here.

CCN(c1ccccc1)S(=O)(=O)c1ccc(Cl)c(NC(=O)COC(=O)C2CC2C)c1 (stereo not given) was read as GRIN3A LBD mod -1, Mdm2 MdmX PPI 6, CSC inhib -10, Beta apoptosis -2, Gli-Sufu block 4 and MPTP block 2.
Screening CC(C)(C)N(Cc1ccccc1)C(=O)COC(=O)C1CCN(c2ccc(C(F)(F)F)cn2)CC1 returned GRIN3A LBD mod 7, Mdm2 MdmX PPI 9, CSC inhib -4, Beta apoptosis -1, Gli-Sufu block -3 and MPTP block -3.
`CCn1c2ccccc2c2cc(NC(=O)c3ccccc3[N+](=O)[O-])ccc21` gave GRIN3A LBD mod 3, Mdm2 MdmX PPI 17, Beta apoptosis 6, Gli-Sufu block 16 and MPTP block -1.
CCN(CC)C(=O)[C@H]1CC(CC(=O)NCCC2=CCCCC2)C(=O)N2CCc3c([nH]c4ccccc34)[C@]12C (stereo not given in full) was read as GRIN3A LBD mod 4, Mdm2 MdmX PPI 1, CSC inhib -5, Beta apoptosis -3, Gli-Sufu block 16 and MPTP block 0.
For CC(=O)c1ccc(-c2ccc(C(=O)Nc3nc(-c4ccccn4)cs3)o2)cc1 the results were GRIN3A LBD mod 11*, Mdm2 MdmX PPI 91*, CSC inhib 26, Beta apoptosis -10, Gli-Sufu block -63, MPTP block -2, Mdm2-MdmX conf 86* and FLuc counter 40*.
Cc1cc(C)cc(NC2=NC3(CCCCC3)N=C(N)N2)c1 was read as GRIN3A LBD mod -1, Mdm2 MdmX PPI 59*, CSC inhib 53, Beta apoptosis -1, Gli-Sufu block -4, MPTP block 1, Mdm2-MdmX conf 53* and FLuc counter 73*.
For CCCN1C(=O)C(=O)c2cc(Cl)ccc21 the results were GRIN3A LBD mod -2, Mdm2 MdmX PPI 73*, CSC inhib 10, Beta apoptosis -12, Gli-Sufu block 4, MPTP block 0, Mdm2-MdmX conf 67* and FLuc counter 45*.
For CCOc1ccc(-n2c(=S)sc3c(=O)n(-c4ccccc4)c(SC)nc32)cc1 the results were GRIN3A LBD mod 1, Mdm2 MdmX PPI -29, CSC inhib 22, Beta apoptosis -9, Gli-Sufu block 6 and MPTP block 0.
Cc1cccn2c(=O)nc(SCC(=O)N3N=C(c4cccs4)CC3c3ccc(F)cc3)nc12 (stereo not given) was read as GRIN3A LBD mod 0, Mdm2 MdmX PPI 51*, Gli-Sufu block 1, MPTP block -2, Mdm2-MdmX conf 51* and FLuc counter 71*.
For Clc1nc(Nc2ccc(N3CCOCC3)cc2)c2ccccc2n1 the results were GRIN3A LBD mod 1, Mdm2 MdmX PPI 18, Gli-Sufu block 1 and MPTP block -2.
Screening CCOCCOC(=O)Cn1cnc2scc(-c3ccc(C)cc3)c2c1=O returned GRIN3A LBD mod -1, Mdm2 MdmX PPI 0, CSC inhib 4, Beta apoptosis -3, Gli-Sufu block 2 and MPTP block 4.
Screening O=C(NNC(=S)NC1CC2C=CC1C2)c1cccnc1 (stereo not given) returned GRIN3A LBD mod 3, Mdm2 MdmX PPI -11, CSC inhib -4, Beta apoptosis -1, Gli-Sufu block -9 and MPTP block 0.
Screening CCC(C)NC(=O)c1ccccc1NC(=O)COc1ccc(OC)cc1 (stereo not given) returned GRIN3A LBD mod 6, Mdm2 MdmX PPI 18, Gli-Sufu block 27 and MPTP block 0.
Cc1cc2oc(=O)cc(CN3CCN(C/C=C/c4ccccc4)CC3)c2cc1O was read as Mdm2 MdmX PPI 42, CSC inhib -7, Beta apoptosis 12 and MPTP block -2.
COc1ccc(NC(=O)c2ccco2)c2ccccc12 was read as GRIN3A LBD mod 0, Mdm2 MdmX PPI 7, CSC inhib -7, Beta apoptosis -3, Gli-Sufu block 5 and MPTP block 0.
For Cc1cc(C)cc(NC(=O)NCC2CCN(Cc3cc(C)ccc3C)CC2)c1 the results were GRIN3A LBD mod -1, Mdm2 MdmX PPI 50*, CSC inhib 2, Beta apoptosis 1, Gli-Sufu block 5, MPTP block 1 and Mdm2-MdmX conf 36.
For CCCCOc1ccc(NC(=O)Nc2nnc(C)s2)cc1 the results were GRIN3A LBD mod -4, Mdm2 MdmX PPI -6, CSC inhib 26, Gli-Sufu block 10 and MPTP block 0.
`CN1C(=O)NC(c2ccccc2)(C(F)(F)F)S/C1=C(/C#N)c1nnc(N2CCOCC2)n1-c1ccccc1` (stereo not given) gave GRIN3A LBD mod 2, Mdm2 MdmX PPI 50*, CSC inhib 0, Beta apoptosis 2, Gli-Sufu block -7, MPTP block 2 and Mdm2-MdmX conf 18.
COc1ccc(-c2nn(-c3ccccc3)cc2/C=N/NC(=S)NC(C)C)cc1OC was read as GRIN3A LBD mod 1, Mdm2 MdmX PPI 32, CSC inhib 18, Beta apoptosis 37, Gli-Sufu block 7 and MPTP block 2.
For CCC(C)N(CC(=O)Nc1cccc(C)c1C)C(=O)CCl (stereo not given) the results were GRIN3A LBD mod 0, Mdm2 MdmX PPI 100*, CSC inhib 14, Beta apoptosis 4, Gli-Sufu block 18, MPTP block 0, Mdm2-MdmX conf 99* and FLuc counter 52*.
COc1ccc(C(=O)NNC(=O)c2cc3ccccc3cc2O)cc1 was read as GRIN3A LBD mod 3, Mdm2 MdmX PPI 50*, CSC inhib 24, Beta apoptosis 1, Gli-Sufu block 2, MPTP block 4 and Mdm2-MdmX conf 39.
Cn1cc(/C=C2/SC(=O)N(CC(=O)Nc3ccc4c(c3)OCO4)C2=O)c2ccccc21 was read as GRIN3A LBD mod -1, Mdm2 MdmX PPI 64*, CSC inhib 20, Beta apoptosis 21, Gli-Sufu block -8, MPTP block 1 and Mdm2-MdmX conf 21.
For CC(=O)Nc1cccc(C(=O)/C=C/c2ccc(C)cc2)c1 the results were GRIN3A LBD mod 0, Mdm2 MdmX PPI 57*, CSC inhib 0, Beta apoptosis -6, Gli-Sufu block -18, MPTP block 2, Mdm2-MdmX conf 52* and FLuc counter 54*.
`CC1(NC(=O)c2ccccc2)CCN(CCCc2ccccc2)C1=O` (stereo not given) gave GRIN3A LBD mod -4, Mdm2 MdmX PPI -6, CSC inhib -4, Beta apoptosis 13, Gli-Sufu block -4 and MPTP block 0.
`O=C(c1ccc2c(Cl)c3c(nc2c1)CCCC3)N1CCC(N2CCCCC2)CC1` gave GRIN3A LBD mod -1, Mdm2 MdmX PPI 58*, CSC inhib 27, Beta apoptosis -2, Gli-Sufu block -2, MPTP block -1 and Mdm2-MdmX conf 25.
